TDP1 block – qHTS Assay for Inhibitors of Tyrosyl-DNA Phosphodiesterase (TDP1); Tyrosyl-DNA phosphodiesterase 1 (Homo sapiens), Q9NUW8; recombinant TDP1, AlphaScreen DNA substrate cleavage; Potency, µM (highest dose often 130 µM), actives largely listed as inhibitors; 350,000 tested, 0.28% active; also: nearly all actives have a fitted effect of over 40% in size
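E. coli-derived human Tdp1, 1 nM final. Cpd preinc 15 min RT; substrate 15 nM final, 5 min RT; AS bead mix 10 ug/ml final, 10 min RT. Signal loss = tyrosine-FITC cleavage. No-enzyme wells = max signal.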
DT40 TDP1 CPT – qHTS for Inhibitors of human tyrosyl-DNA phosphodiesterase 1 (TDP1): qHTS in cells in presence of CPT | chicken DT40 Tdp1-/-;hTDP1 cells + 20 nM CPT, ATP luminescence, 48 h | Potency, µM (doses to about 46.2 µM), actives largely listed as inhibitors | 420,000 tested, 12% active; also: nearly all actives have a fitted effect of over 55% in size
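Cell growth measured by CellTiter-Glo luminescence after a minimum 48 h, 37 C compound exposure with 20 nM CPT in Tdp1-knockout DT40 cells stably expressing hTDP1, seeded 400/well; qHTS titration format.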
TDP1 cell noCPT – qHTS for Inhibitors of human tyrosyl-DNA phosphodiesterase 1 (TDP1): qHTS in cells in absence of CPT | DT40 Tdp1-/- hTDP1 cells, no CPT, ATP luminescence, 48 h | Potency, µM (titrated, usually from 46.2 µM), most hits filed as inhibitors | 420,000 tested, 15% active | AID 686978, 2013; also: nearly all actives have a fitted effect of over 55% in size
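Cells were dispensed at 400 per well, compounds added by pin tool, plates incubated ≥48 hr at 37 °C, then CellTiter-Glo added for 30 min at room temperature before luminescence reading. Line: DT40 Tdp1-/- complemented with hTDP1; camptothecin omitted.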
PLK1 PBD block – qHTS for Inhibitors of PLK1-PDB (polo-like kinase 1 - polo-box domain): Primary Screen | Serine/threonine-protein kinase PLK1 (Homo sapiens), P53350 | Plk1 PBD binding of FITC phosphopeptide, fluorescence polarization | Potency, µM, usual class: inhibitors | 360,000 tested, 2.8% active; also: series mostly up to about 57 µM; nearly all actives have a fitted effect of over 65% in size
VDR inh – Inhibitors of the vitamin D receptor (VDR): qHTS. Vitamin D3 receptor (Homo sapiens), P11473. Potency, µM, most hits filed as inhibitors. VDR-SRC2-3 peptide fluorescence polarization, 2 h. 400,000 tested, 0.93% active
Target sequence (P11473 whole entry, looked up): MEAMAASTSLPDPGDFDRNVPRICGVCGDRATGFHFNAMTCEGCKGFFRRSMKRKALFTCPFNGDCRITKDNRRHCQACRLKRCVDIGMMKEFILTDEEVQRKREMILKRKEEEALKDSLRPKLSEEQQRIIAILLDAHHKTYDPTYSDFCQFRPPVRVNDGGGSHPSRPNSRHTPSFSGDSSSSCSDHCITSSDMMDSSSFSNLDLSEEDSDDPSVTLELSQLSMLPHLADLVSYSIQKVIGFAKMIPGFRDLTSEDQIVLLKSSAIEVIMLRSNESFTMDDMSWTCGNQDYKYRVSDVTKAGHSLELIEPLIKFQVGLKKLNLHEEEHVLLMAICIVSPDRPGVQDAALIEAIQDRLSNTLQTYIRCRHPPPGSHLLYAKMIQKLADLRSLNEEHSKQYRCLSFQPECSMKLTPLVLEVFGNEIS
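The screen uses fluorescence polarization to detect compounds that interfere with recruitment of the SRC2-3 coactivator peptide to VDR; plates are read after 2 h at room temperature.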
GCN5L2 inh – qHTS Assay for Inhibitors of GCN5L2; 390,000 tested, 0.21% active; GCN5L2 HAT assay, ThioGlo1 CoA-SH fluorescence; Potency, µM (highest dose often 58.9 µM), hits mostly inhibitors
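Titration-based screen in which CoA formation is detected via maleimide probe ThioGlo1 (50uM) turning fluorescent on thiol reaction; substrates H3(1-25) 75uM and acetyl-CoA 70uM, GCN5L2 20nM, 20 min incubation at room temperature.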
Hits are given with their value; 0 = inactive; ? = inconclusive; - = no result given; ! = a repeat was not active. A selection: hits, their analogues and other compounds. The true share with any hit is near 18%. Calls follow the shape of the dose curve; as a rule, active = well fitted curve in the direction sought with a large enough effect; inconclusive = small, poorly fitted or top-dose-only effect, or another doubt; inactive = no such curve, though single readings can be large; an effect the other way counts as inactive or inconclusive.

SMILES	TDP1 block	DT40 TDP1 CPT	TDP1 cell noCPT	PLK1 PBD block	VDR inh	GCN5L2 inh
COc1ccc(C(=O)N/N=C(\c2ccccc2)c2ccccn2)cc1	0	2.9µM	2.6µM	0	0	0
Cc1cc(C)cc(OC(=O)c2cc(-c3ccc4c(c3)OCCO4)on2)c1	0	0	0	-	0	0
CC(C)(C)NC(=O)C1C(c2ccccc2)=Nc2ccccc2N1C(=O)c1ccc(C(F)(F)F)cc1 (stereo not given)	-	?	16µM	0	-	-
O=[N+]([O-])/C=C/c1c(OCc2ccccc2)ccc2ccccc12	0	-	-	-	-	0
O=[N+]([O-])c1ccc(SNc2ccccc2)c([N+](=O)[O-])c1	-	?	?	0	0	-
CCNc1nc(NC(C)C)nc(N(C#N)CCOc2ccccc2)n1	0	23µM	23µM	0	0	0
CC(C)n1nc(C(=O)Nc2nc3ccccc3[nH]2)c2ccccc2c1=O	0	?	15µM	0	0	0
Cc1ccsc1C(=O)N1CCCC(N(C)Cc2ccccc2)C1 (stereo not given)	0	0	0	0	0	0
Cc1[nH]c2ccccc2c1C(O)c1ccncc1 (stereo not given)	0	0	0	0	0	0
COc1ccc([C@@H]2Sc3ccccc3N(CCN(C)C)C(=O)[C@@H]2OC(C)=O)cc1	0	?	27µM!	0	0	?
O=C(c1ccc(Cn2c(=O)[nH]c3ccccc3c2=O)cc1)N1CCN(c2ccccc2)CC1	0	18.4µM	14.6µM	0	0	0
CCCCc1ccc(/C=C2/C(=O)ON=C2c2ccccc2)s1	0	0	?	0	?	0
O=C(CSC1=Nc2ccccc2N=C(c2ccc(F)cc2)C1)Nc1cccc(C(F)(F)F)c1	0	?	23.1µM	-	0	0
COc1cccc(CC(=O)Nc2c(C(=O)N3CCN(c4ccccc4F)CC3)oc3ccccc23)c1	0	5.8µM	4.6µM	-	0	0
CCOc1cc(C2CC(=O)N3CN(C4CCCCC4)CSC3=C2C#N)ccc1O (stereo not given)	0	0	0	10.6µM	?	0
c1ccc(-c2cc(-c3ccc(N4CCOCC4)cc3)nc3ccccc23)cc1	-	0	0	0	0	0
CC(C)(C)NC(=O)CN(Cc1ccc2c(c1)OCO2)C(=O)CNS(=O)(=O)c1ccccc1	0	0	0	?	0	0
CNC[C@H](Cc1cccc2ccccc12)NC[C@H](CCSC)NCC1CCC(C(C)(C)C)CC1 (stereo not given in full)	0	-	-	-	-	0
COc1ccc2c(c1)Sc1ccccc1N2	0	?	16.4µM	0	0	0
N#Cc1c2ccc(O)cc2n2ccccc12	0	?	8.2µM	?	0	0
O=C(Nc1ccc(N2CCOCC2)cc1)c1ccc2nc(-c3ccco3)c(-c3ccco3)nc2c1	0	0	?	0	0	0
O=C1CC2(CCCC2)Oc2ccccc21	-	0	0	0	0	-
CCN(CC)CCC(=O)c1ccc(F)cc1	0	2.9µM	2.3µM	11µM	0	0
Cc1cc(SCC(=O)Nc2nsc(-c3ccc(C(C)(C)C)cc3)n2)nc2ccccc12	0	?	0	-	0	0
Cc1nc2ccccn2c1C(=O)N/N=C/c1ccc2c(c1)OCO2	0	?	?	0	0	0
SMILES	TDP1 block	DT40 TDP1 CPT	TDP1 cell noCPT	PLK1 PBD block	VDR inh	GCN5L2 inh
COc1ccc(NCc2nnc(SCC(=O)c3ccc(OC)cc3)o2)cc1	0	?	16.4µM	0	0	0
CC(=O)c1ccc(N2CCN(C(=O)c3n[nH]c4ccccc34)CC2)cc1	0	?	?	0	0	0
COc1ccc(OC)c(NC(=O)c2cccc(S(=O)(=O)N(Cc3ccccc3)c3ccccc3OC)c2)c1	0	6.51µM	?	0	0	0
COCC1CCN(Cc2cn[nH]c2-c2cc(OC)c(OC)c(OC)c2)CC1	0	0	0	0	0	0
Cc1sc2c(c1C)c(=O)n(CCc1ccccc1)c(=O)n2Cc1ccc(F)cc1	0	?	18µM	-	0	0
Cc1ccc2c(Cl)c(Cc3ccccc3)c(=S)[nH]c2n1	-	?	?	?	0	-
Cc1ccc(NC(=O)COC(=O)c2ccc(-n3cccn3)cc2)cc1C	0	0	0	0	0	0
CC(/C=N\Nc1nnc2c(n1)[nH]c1c(C)cccc12)=C\c1ccco1	0	9.2µM	10µM	0	0	0
Cc1c(C(=O)N2CCCCC2)c(S(=O)(=O)N(C)Cc2ccccc2)c(C)n1C	0	0	0	0	0	0
CSc1nc(N(CCO)CCO)c2sc3nc(-c4ccco4)c4c(c3c2n1)CCC4	0	16µM	12µM	?	0	?
Clc1ccc2c(N/N=C/c3ccccc3Br)ccnc2c1	0	7.3µM	2.9µM	0	0	0
O=C(CNC(=O)OCc1ccccc1)NC(Cc1cnc[nH]1)C(=O)O (stereo not given)	-	?	16µM	0	0	-
N#Cc1ccc(CN2C(=O)c3ccccc3Sc3ccc(C(=O)OCc4ccco4)cc32)cc1	0	-	-	-	0	0
CCCNC(=O)C1(C)CCCN(Cc2ccc(Oc3ccccc3)cc2)C1 (stereo not given)	-	21µM	18µM	0	-	-
CC(=O)c1cccc(NC(=O)C(=O)c2cn(CC(=O)N3CCCCC3)c3ccccc23)c1	0	26µM	23µM	0	?	0
COc1ccc(NC(=O)CN(C)CC(=O)Nc2ccc(N3CCOCC3)cc2)c([N+](=O)[O-])c1	0	0	?	0	0	0
O=c1c2[nH]c3ccc(F)cc3c2ncn1CCC1=CCCCC1	0	0	0	0	0	0
O=C(O)CC1(CC(=O)Nc2ccccc2Br)CCCC1	-	0	0	0	0	-
O=C(CCC(=O)OCC(=O)c1ccc(-c2ccccc2)cc1)Nc1cccc2cccnc12	0	0	0	0	0	0
COc1ccc(Cl)cc1C=CC=NNS(=O)(=O)c1ccc(C)cc1	-	18.4µM	16.4µM	0	0	-
CC1(CO)COC(c2ccccc2)=N1 (stereo not given)	-	0	0	0	0	0
CCOC(=O)c1cccc(NC(=O)C2CCCN(S(=O)(=O)c3c(C)n[nH]c3C)C2)c1 (stereo not given)	0	?	?	0	0	0
